This note sets out measurements from PubChem BioAssay (NCI).

Molecules are shown by their SMILES. About 79,000 compounds went through this panel and 15% of them were active in at least one assay; those are over-represented in the sample as a whole. Values without a mark were called inactive. Activity calls are given as the source filed them. No stated cut-off is given here; in the data, active means growth inhibition above about 70%; inactive means the rest.

Assay [1] in a line: NCI Yeast Anticancer Drug Screen. Data for the rad50 strain (AID 155).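 Further: 0% = growth of vehicle-only cultures of the same strain.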 Particulars: S. cerevisiae rad50 strain growth inhibition, hits give high values. In outline: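 Cells are treated with compound, grown, and their growth is then scored against vehicle-only cultures of the same repair-deficient yeast strain.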
Assay [2] in a line: NCI Yeast Anticancer Drug Screen. Data for the mec2-1 strain (AID 157). The settings on record: S. cerevisiae mec2-1 strain, hits give high values. In outline:
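Mutant yeast (mec2-1) grown with compound; growth inhibition relative to vehicle control reported.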

Assay [3] in a line: NCI Yeast Anticancer Drug Screen. Data for the sgs1 mgt1 strain (AID 161).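 Further: 0% = growth of cultures given vehicle only.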 The settings on record: S. cerevisiae sgs1 mgt1 strain, hits give high values. In outline: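 Yeast cells carrying a defined DNA-repair defect were exposed to test compounds. Growth inhibition was measured relative to vehicle-treated controls.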
A short description of assay [4]: NCI Yeast Anticancer Drug Screen. Data for the cln2 rad14 strain (AID 165).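 Further: 0% = growth equal to vehicle treated cultures.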 The settings on record: S. cerevisiae cln2 rad14 strain, hits give high values. A digest of the protocol:
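Readout is yeast growth inhibition versus vehicle-treated controls, using a strain with cln2 and rad14 alterations exposed to compound.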

The nature of assay [5]: NCI Yeast Anticancer Drug Screen. Data for the bub3 strain (AID 167). The settings on record: S. cerevisiae bub3 mutant strain, hits give high values. A digest of the protocol: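 Part of a panel of yeast mutants defective in DNA damage repair or cell cycle regulation. Each strain is grown with compound, and inhibition is calculated relative to solvent-treated cultures.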
Assay [6] is described as follows: NCI Yeast Anticancer Drug Screen. Data for the mlh1 rad18 strain (AID 175). The settings on record: S. cerevisiae mlh1 rad18 strain growth inhibition, hits give high values. In outline:
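Genetically defined yeast (DNA repair-deficient) exposed to compounds; growth inhibition determined relative to vehicle.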

Setting [7] is: at 5.0 µM (retest, dose inferred, filed as 0.5).
The mark [8] stands for this setting: at 50.0 µM (retest, dose inferred, filed as 5.0).

As for `O=C(O)c1cccc2cccc(-c3c4ccc(=O)c(O)c-4oc4c(O)c(O)ccc34)c12`, the growth inhibition in assay [1] (setting [7]) is 86% (active); in assay [1] (setting [8]), 96% (active); in assay [1] (at 50.0 µM) it was 87% (active); in assay [2] (setting [7]) it was 84% (active); in assay [2] (setting [8]) it was 97% (active); in assay [2] (at 50.0 µM) it was 90% (active). The growth inhibition in assay [3] (setting [7]) is 93% (active); in assay [3] (setting [8]) it was 98% (active); in assay [3] (at 50.0 µM), 90% (active); in assay [4] (setting [7]), 62%; in assay [4] (setting [8]), 97% (active); in assay [4] (at 50.0 µM) it was 89% (active). The growth inhibition in assay [5] (setting [7]) was 93% (active); in assay [5] (setting [8]), 97% (active); in assay [5] (at 50.0 µM) it was 87.5% (active); in assay [6] (setting [7]) it was 96% (active); in assay [6] (setting [8]), 95% (active); in assay [6] (at 50.0 µM), 85.7% (active).
Regarding `CCOC(=O)/C(=C\c1ccc2ccccc2c1)P(=O)(OCC)OCC`, the growth inhibition in assay [1] (setting [7]) is -3%; in assay [1] (setting [8]), 59%; in assay [1] (at 50.0 µM), 78.2% (active); in assay [2] (setting [7]) it was 3%; in assay [2] (setting [8]) it was 81% (active); in assay [2] (at 50.0 µM), 79.5% (active). Also, the growth inhibition is 9% in assay [3] (setting [7]); 66% in assay [3] (setting [8]); 72% (active) in assay [3] (at 50.0 µM); 30% in assay [4] (setting [7]); 69% in assay [4] (setting [8]); 65.4% in assay [4] (at 50.0 µM). The growth inhibition is 29% in assay [5] (setting [7]); 88% (active) in assay [5] (setting [8]); 74% (active) in assay [5] (at 50.0 µM); 17% in assay [6] (setting [7]); 88% (active) in assay [6] (setting [8]); 59.3% in assay [6] (at 50.0 µM).
Take `NC(=S)N/N=C\c1nccc2c(N)cccc12`: the growth inhibition is 6% in assay [1] (setting [7]); 87% (active) in assay [1] (setting [8]); 61.4% in assay [1] (at 50.0 µM); 35% in assay [2] (setting [7]); 89% (active) in assay [2] (setting [8]); 76.7% (active) in assay [2] (at 50.0 µM). In addition, the growth inhibition in assay [3] (setting [7]) is 9%; in assay [3] (setting [8]), 81% (active); in assay [3] (at 50.0 µM) it was 74% (active); in assay [4] (setting [7]) it was -12%; in assay [4] (setting [8]), 81% (active); in assay [4] (at 50.0 µM), 36.4%. Also, the growth inhibition was 0% in assay [5] (setting [7]); 85% (active) in assay [5] (setting [8]); 74.8% (active) in assay [5] (at 50.0 µM); 10% in assay [6] (setting [7]); 85% (active) in assay [6] (setting [8]); 67.5% in assay [6] (at 50.0 µM).
Regarding `CCCCC(CCc1ccc([N+](=O)[O-])cc1)(C(C)=O)C(=O)OCC` (configuration not stated), the growth inhibition in assay [1] (setting [7]) was 1%; in assay [1] (setting [8]), -41%; in assay [1] (at 50.0 µM) it was 59.7%; in assay [2] (setting [7]), 2%; in assay [2] (setting [8]), -10%; in assay [2] (at 50.0 µM), 13.1%. Also, the growth inhibition in assay [3] (setting [7]) is -2%; in assay [3] (setting [8]) it was 24%; in assay [3] (at 50.0 µM), 47%; in assay [4] (setting [7]), -4%; in assay [4] (setting [8]) it was -14%; in assay [4] (at 50.0 µM), 4.75%. The growth inhibition in assay [5] (setting [7]) is 11%; in assay [5] (setting [8]) it was 45%; in assay [5] (at 50.0 µM), 83.2% (active); in assay [6] (setting [7]), -10%; in assay [6] (setting [8]) it was -50%; in assay [6] (at 50.0 µM), 62%.
In the case of `N#CC1c2ccccc2C=CN1C(=O)CCCl` (configuration not stated), the growth inhibition in assay [1] (setting [7]) is 7%; in assay [1] (setting [8]), 41%; in assay [1] (at 50.0 µM), 6.05%; in assay [2] (setting [7]), 2%; in assay [2] (setting [8]) it was 36%; in assay [2] (at 50.0 µM) it was 34.2%. For the same compound, the growth inhibition is 11% in assay [3] (setting [7]); 34% in assay [3] (setting [8]); 53.5% in assay [3] (at 50.0 µM); 8% in assay [4] (setting [7]); 42% in assay [4] (setting [8]); 17.1% in assay [4] (at 50.0 µM). For the same compound, the growth inhibition is 15% in assay [5] (setting [7]); 74% (active) in assay [5] (setting [8]); 74.3% (active) in assay [5] (at 50.0 µM); -11% in assay [6] (setting [7]); 38% in assay [6] (setting [8]); 29.1% in assay [6] (at 50.0 µM).
`Cc1cc(I)nc2ccccc12`: the growth inhibition in assay [1] (setting [7]) was 0%; in assay [1] (setting [8]), 15%; in assay [1] (at 50.0 µM), 68.4%; in assay [2] (setting [7]), -1%; in assay [2] (setting [8]), 1%; in assay [2] (at 50.0 µM) it was 21.2%. The growth inhibition is -3% in assay [3] (setting [7]); 8% in assay [3] (setting [8]); 59% in assay [3] (at 50.0 µM); -3% in assay [4] (setting [7]); -18% in assay [4] (setting [8]); -18.4% in assay [4] (at 50.0 µM). Also, the growth inhibition in assay [5] (setting [7]) was -6%; in assay [5] (setting [8]), -13%; in assay [5] (at 50.0 µM), 26.8%; in assay [6] (setting [7]), -2%; in assay [6] (setting [8]), -12%; in assay [6] (at 50.0 µM), 48.7%.
With `CN=C(N)N/N=C(\c1ccccc1)c1ccc(Br)cc1`, the growth inhibition in assay [1] (setting [7]) was 11%; in assay [1] (setting [8]), 51%; in assay [1] (at 50.0 µM), 46.4%; in assay [2] (setting [7]) it was 8%; in assay [2] (setting [8]), 39%; in assay [2] (at 50.0 µM) it was 71% (active). Moreover, the growth inhibition is 13% in assay [3] (setting [7]); 43% in assay [3] (setting [8]); 16.9% in assay [3] (at 50.0 µM); 18% in assay [4] (setting [7]); 33% in assay [4] (setting [8]); 12.3% in assay [4] (at 50.0 µM). The growth inhibition was 5% in assay [5] (setting [7]); 63% in assay [5] (setting [8]); 1.9% in assay [5] (at 50.0 µM); 10% in assay [6] (setting [7]); 64% in assay [6] (setting [8]); -2.1% in assay [6] (at 50.0 µM).
Consider `CCCOS(=O)(=O)c1ccccc1`, for which the growth inhibition in assay [1] (setting [7]) was 14%; in assay [1] (setting [8]) it was 1%; in assay [1] (at 50.0 µM), 0.7%; in assay [2] (setting [7]), 19%; in assay [2] (setting [8]) it was 38%; in assay [2] (at 50.0 µM), 12.3%. Also, the growth inhibition in assay [3] (setting [7]) was -7%; in assay [3] (setting [8]) it was 4%; in assay [3] (at 50.0 µM), 10.1%; in assay [4] (setting [7]), 38%; in assay [4] (setting [8]), 35%; in assay [4] (at 50.0 µM), -2.2%. The growth inhibition in assay [5] (setting [7]) is 23%; in assay [5] (setting [8]), 42%; in assay [5] (at 50.0 µM), -1.4%; in assay [6] (setting [7]), 11%; in assay [6] (setting [8]), 32%; in assay [6] (at 50.0 µM) it was 14.3%.
With `C=C1C(=O)C2=CC1CCC(=O)C1(C)CCC(OC(C)=O)C(C)(C)C1CC2O` (configuration not stated), the growth inhibition was 16% in assay [1] (setting [7]); 52% in assay [1] (setting [8]); 82.1% (active) in assay [1] (at 50.0 µM); 10% in assay [2] (setting [7]); 70% (active) in assay [2] (setting [8]); 82.8% (active) in assay [2] (at 50.0 µM). The growth inhibition in assay [3] (setting [7]) was 12%; in assay [3] (setting [8]), 46%; in assay [3] (at 50.0 µM), 78.7% (active); in assay [4] (setting [7]) it was 16%; in assay [4] (setting [8]) it was 40%; in assay [4] (at 50.0 µM), 65%. Further, the growth inhibition in assay [5] (setting [7]) was 15%; in assay [5] (setting [8]) it was 83% (active); in assay [5] (at 50.0 µM), 87% (active); in assay [6] (setting [7]), 15%; in assay [6] (setting [8]), 65%; in assay [6] (at 50.0 µM), 73.7% (active).
